One may read the inhibition as the drop in the measured response relative to a control, in per cent.

Each structure is given as a SMILES string. Screen size: about 330,000 compounds; about 5,800 (1.8%) were called active. The full list was thinned out, with actives kept by preference. Values without a mark were called inactive. Rule as the data show it: active = inhibition mostly above about 38% (no sharp cut-off); inactive = mostly below about 40%.

The target in the test is Orexin/Hypocretin receptor type 1 (Homo sapiens) (UniProt O43613). Nature of the test: blocks the human orexin 1 receptor (AID 485270).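 Also: 0% = agonist challenge alone and 100% = reference antagonist.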 The note with it: OX1R-expressing cells, FRET antagonist read-out; at 6.6 µM; active compounds read high.
Sequence of Orexin/Hypocretin receptor type 1 (Homo sapiens) (O43613 whole entry, looked up): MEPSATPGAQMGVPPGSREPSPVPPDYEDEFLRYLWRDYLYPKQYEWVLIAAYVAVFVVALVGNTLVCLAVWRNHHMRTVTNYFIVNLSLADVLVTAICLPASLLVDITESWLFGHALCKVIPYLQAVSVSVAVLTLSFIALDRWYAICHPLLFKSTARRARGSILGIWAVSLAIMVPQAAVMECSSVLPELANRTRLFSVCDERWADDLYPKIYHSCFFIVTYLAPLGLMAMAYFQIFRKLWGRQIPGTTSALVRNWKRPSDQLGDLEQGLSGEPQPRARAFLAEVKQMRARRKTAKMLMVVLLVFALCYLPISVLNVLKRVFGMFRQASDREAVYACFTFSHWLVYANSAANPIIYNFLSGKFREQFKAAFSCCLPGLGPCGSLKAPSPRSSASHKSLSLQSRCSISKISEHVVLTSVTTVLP
For `COc1cccc(-c2nc3ccc(N4CCN(C)CC4)cc3[nH]2)c1`, the inhibition is 20.4%.
With `O=C(Cc1ccccc1)N1CCN(C2CCCCCC2)CC1`, the inhibition is -3.88%.
Then `CCOCCc1c(O)[nH]c(=S)[nH]c1=O`, with -2.14%.
In the case of `CCN(CC)c1ccc([N+](=O)[O-])c2cccnc12`, the inhibition was 28.8%.
In the case of `O=c1[nH]c(CN2CC=C(c3ccccc3)CC2)nc2scc(-c3cccs3)c12` it was 7.54%.
Regarding `CC(=O)Nc1ccc(C(=O)C(Cc2ccccc2)N(C)C)cc1` (stereo not given), the inhibition was 4.57%.
As to `O=C(N/N=C/c1c(O)n(Cc2ccccc2)c(=O)[nH]c1=O)c1ccccc1`, the inhibition is 20.1%.
For the molecule `Cc1nc2ccc(N3CCN(C)CC3)cc2nc1C`, the inhibition is 36.4%.
For the molecule `COc1ccccc1N=Nc1c(O)[nH]c(=S)[nH]c1=O`, the inhibition is 55.9% (active).
For the molecule `CN1CCN(Cc2ccc(OC(F)(F)F)cc2)CC1`, the inhibition was 2.95%.
As to `COc1ccc2c(c1O)-c1cccc3c1[C@@H](C2)N(C)CC3`, the inhibition was 21.8%.
As to `O=C(CSC1c2ccccc2-c2ccccc21)N/N=C/c1ccccc1`, the inhibition is 53.4%.
Consider `CCN1CCN(c2ccc([N+](=O)[O-])cc2C#N)CC1`, for which the inhibition was 30.8%.
Then `O=C(N/N=C/c1c(O)n(C2CC2)c(=S)[nH]c1=O)c1ccccc1Cl`, with 16.5%; and `O=C(N/N=C/c1c(O)n(C2CC2)c(=S)[nH]c1=O)c1ccccc1`, with 48.4% (active).
As to `CN(c1ccccc1)c1ccc([N+](=O)[O-])c2nonc12`, the inhibition is 73.5% (active).
As for `CN1CCN(c2cc(N3CCNCC3)ccc2[N+](=O)[O-])CC1`, the inhibition was 61% (active).
Then `O=C1N=c2ccccc2=C/C1=C\c1c(O)[nH]c(=S)[nH]c1=O`, with 42.6%; and `Cc1cccc2c(CCN)c[nH]c12`, with 13.2%.
As for `CNC(=O)Nc1ccc(C(O)(C(=O)OC)C(F)(F)F)cc1` (stereo not given), the inhibition is 1.75%.
